RAD52 inh: blocks human RAD52 DNA annealing; AID 651710; inhibition, % at 18.7 µM; 360,000 tested, 0.46% active; recombinant RAD52 DNA annealing, FRET fluorescence; P43351;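 active = every replicate showing at least 50% inhibition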
Target sequence (P43351 whole entry, looked up): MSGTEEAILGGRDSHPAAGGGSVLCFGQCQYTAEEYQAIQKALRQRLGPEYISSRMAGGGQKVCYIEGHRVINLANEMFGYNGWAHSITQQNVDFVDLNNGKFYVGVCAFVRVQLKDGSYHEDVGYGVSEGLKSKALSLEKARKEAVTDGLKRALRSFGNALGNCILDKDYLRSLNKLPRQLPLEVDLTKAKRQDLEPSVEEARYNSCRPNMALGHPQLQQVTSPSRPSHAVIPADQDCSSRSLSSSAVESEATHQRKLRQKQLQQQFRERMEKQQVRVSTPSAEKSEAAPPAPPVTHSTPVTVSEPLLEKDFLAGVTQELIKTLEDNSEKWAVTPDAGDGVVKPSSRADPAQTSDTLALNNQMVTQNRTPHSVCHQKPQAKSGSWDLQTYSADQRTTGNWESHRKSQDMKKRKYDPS
RAD54 inh: RAD54 (human) branch migration inhibition. Q92698. RAD54 Holliday junction branch migration, FAM/BHQ fluorescence. inhibition, % at 10.4 µM. 360,000 tested, 0.14% active;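 active = mean normalized replicate activity at least 40 and at least half of replicates scoring 40 or more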;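 also: inhibitors cause a drop in the FAM fluorescence signal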
NSD2 HMT inh: inhibitors of human histone methyltransferase NSD2; O96028; NSD2 peptide methylation, AlphaScreen, 120 min; inhibition, % at 12.5 µM; 310,000 tested, 0.54% active; AID 743445; in the data active = inhibition above about 50%
Glyco luc inh: blocks N-linked glycosylation in D54 reporter cells; D54 ERlucT glycosylation luciferase reporter, 24 h; percent of 100 nM tunicamycin response; reporter increase, % at 12.5 µM; 360,000 tested, 0.23% active; AID 588692;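 active = mean luciferase reporter signal, scaled so untreated is 0 and the glycosylation-blocking control 100, at or above a set limit in every replicate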;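 also: luciferase carries N-glycosylation sites so blocking glycosylation raises the light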
CASP6 VEID inh: caspase-6 (human) enzyme inhibition; P55212; purified caspase-6, Z-VEID-R110 cleavage fluorescence; inhibition, % at 12.5 µM; 350,000 tested, 0.53% active; AID 686996;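 active = mean inhibition across replicates at least about 35%, with every replicate also reaching that limit, limit read from the data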
Target sequence (P55212 24-179 limits assumed): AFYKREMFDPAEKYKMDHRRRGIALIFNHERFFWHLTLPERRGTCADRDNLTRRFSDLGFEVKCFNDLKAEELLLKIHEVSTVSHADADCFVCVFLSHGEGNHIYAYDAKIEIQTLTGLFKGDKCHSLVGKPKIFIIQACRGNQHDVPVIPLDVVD
Target sequence (P55212 194-293 limits assumed): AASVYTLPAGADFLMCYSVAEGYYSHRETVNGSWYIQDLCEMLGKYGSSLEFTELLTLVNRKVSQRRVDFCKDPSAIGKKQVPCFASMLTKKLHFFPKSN
Of the large screens only hits and unclear results are named; the others gave an inactive call; ! = not confirmed by another sample. Sampled rows, rich in hits. Any-hit rate of the full collection: about 1.2%.

COc1ccccc1C(=O)Nc1ccc2ccccc2c1	none (no result: RAD54 inh, NSD2 HMT inh)
COc1ccc2c3c([nH]c2c1)[C@H](CO)N(Cc1cccc(Cl)c1)CC31CN(C)C1	RAD52 inh 56 (no result: RAD54 inh, NSD2 HMT inh, Glyco luc inh, CASP6 VEID inh)
O=C1C(NS(=O)(=O)c2cccs2)=C(N2CCOCC2)C(=O)c2ccccc21	none
CO[C@@H]1CN(C)C(=O)c2cc(NS(C)(=O)=O)ccc2OC[C@H](C)N(C(=O)C2CCCC2)C[C@@H]1C	none (no result: NSD2 HMT inh, Glyco luc inh)
O=C1c2cccnc2-c2ncccc21	none (no result: RAD52 inh, CASP6 VEID inh)
NN1C(=O)/C(=C2/Sc3ccccc3N2CCCS(=O)(=O)O)SC1=S	CASP6 VEID inh 55
COCC(=O)N1C[C@@H](C)[C@@H](OC)CN(C)C(=O)c2ccc(NC(=O)c3ccc(F)cc3)cc2OC[C@@H]1C	none (no result: NSD2 HMT inh, Glyco luc inh)
CC(C)NC(=O)Nc1cccc2c1O[C@@H](CN(C)C(=O)NC1CCCCC1)[C@@H](C)CN([C@H](C)CO)C2=O	none (no result: NSD2 HMT inh, Glyco luc inh)
CN1CCN(C2=C(NS(=O)(=O)c3cccs3)C(=O)c3ccccc3C2=O)CC1	CASP6 VEID inh 47
O=C(O)c1c2c(nc3ccc(S(=O)(=O)N4CCC(C(=O)NCc5ccccc5Cl)CC4)cc13)CCCC2	CASP6 VEID inh 44.2
O=C(COc1ccc2ccc(=O)oc2c1)Nc1ccc(CCO)cc1	none
COc1ccc(CN(C)C[C@@H]2OCCCC[C@@H](C)Oc3ccc(NS(=O)(=O)c4ccc(Cl)cc4)cc3C(=O)N([C@@H](C)CO)C[C@@H]2C)cc1	RAD52 inh 55.6 (no result: NSD2 HMT inh, Glyco luc inh)
O=C(N/N=C/C=C\c1ccco1)c1ccccn1	CASP6 VEID inh 37 (no result: RAD54 inh)
CC=Cc1ccc2n(c1=O)C[C@H]1[C@H](CO)[C@@H](C(=O)NCC3CC3)N(CCC(F)(F)F)[C@@H]21 (mixture of isomers)	none (no result: NSD2 HMT inh, Glyco luc inh)
CNC(=O)c1cccc(NC(=O)c2ccccc2OCc2ccccc2)c1	Glyco luc inh 27
O=C(NC1CCC1)[C@@H]1[C@@H](CO)[C@@H]2Cn3c(ccc(-c4ccncc4)c3=O)[C@@H]2N1CCc1ccccc1	none (no result: RAD54 inh, NSD2 HMT inh, Glyco luc inh)
C[C@@H]1CN([C@@H](C)CO)C(=O)c2cc(NS(=O)(=O)c3cn(C)cn3)ccc2O[C@@H](C)CCCCO[C@H]1CN(C)C(=O)c1ccccc1	none (no result: NSD2 HMT inh, Glyco luc inh)
N#Cc1c(N2CCCC(O)C2)nc(N)c2c(N)nc3c(c12)CC(=O)N3C12CC3CC(CC(C3)C1)C2 (stereo not given)	Glyco luc inh 40.6 (no result: RAD52 inh, CASP6 VEID inh)
C[C@H](CO)N1C[C@H](C)[C@@H](CN(C)C(=O)Nc2ccc(N3CCN(C)CC3)cc2)OCc2cn(nn2)CCCC1=O	RAD52 inh 66.5! (no result: NSD2 HMT inh, Glyco luc inh)
O=C(CSc1cccc[n+]1[O-])Nc1ccc(Cl)cc1F	CASP6 VEID inh 37
COc1ccc(C2C(C#N)=C(N)Oc3cc(O)ccc32)cc1OC (stereo not given)	none (no result: RAD52 inh, CASP6 VEID inh)
C[C@H]1CN([C@@H](C)CO)C(=O)c2cc(NC(=O)Cc3cn(C)c4ccccc34)ccc2O[C@H]1CN(C)C(=O)Nc1cccc2ccccc12	none (no result: NSD2 HMT inh, Glyco luc inh)
Cn1c(SCCOc2ccccc2Cl)nnc1-c1ccncc1	CASP6 VEID inh 35.1
Cc1ccc(-n2c(-c3ccc(Br)cc3)c[n+]3c2CCc2ccc4cccnc4c2-3)cc1	RAD54 inh 88.1, Glyco luc inh 40.0 (no result: RAD52 inh, CASP6 VEID inh)
C#CCNC(=O)C[C@@H]1C[C@@]2(C(=O)OCC)CCC=C2N(Cc2ccc(Cl)cc2Cl)C1=O	CASP6 VEID inh 76 (no result: RAD54 inh, NSD2 HMT inh, Glyco luc inh)
C/C=C/c1ccccc1[C@H]1[C@@H](C#N)N(c2nc(CC)cs2)[C@H]1CO	none (no result: RAD54 inh, NSD2 HMT inh, Glyco luc inh)
CCN=C1S/C(=C/c2ccc(-c3ccc(Cl)cc3C(=O)O)o2)C(=O)N1CC	CASP6 VEID inh 36 (no result: RAD54 inh)
Cc1noc(C)c1S(=O)(=O)Nc1ccc2c(c1)CC(=O)N([C@@H](C)CO)C[C@@H](C)[C@@H](CN(C)S(=O)(=O)c1cccs1)O2	none (no result: NSD2 HMT inh, Glyco luc inh)
CC(C)CC#Cc1cnc2c(c1)C(=O)N([C@H](C)CO)C[C@@H](C)[C@@H](CN(C)C(=O)c1cnccn1)O2	none (no result: NSD2 HMT inh, Glyco luc inh)
O=C(Nc1ccccc1)c1ccccc1OCc1cccc([N+](=O)[O-])c1	CASP6 VEID inh 36 (no result: RAD54 inh)
CO[C@H]1CN(C)C(=O)c2cc(NS(C)(=O)=O)ccc2OC[C@H](C)N(Cc2ccccc2)C[C@H]1C	none (no result: NSD2 HMT inh, Glyco luc inh)
CN(C)CCCNC(=O)C[C@H]1C[C@H](C(=O)N2CCCCC2)[C@@]2(CCc3ccccc3)c3[nH]c4cc(-c5ccco5)ccc4c3CCN2C1=O	RAD52 inh 75.1 (no result: NSD2 HMT inh)
CCS(=O)(=O)Nc1ccc2c(c1)C(=O)N(C)C[C@@H](OC)[C@@H](C)CN(Cc1nccs1)[C@@H](C)CO2	none (no result: NSD2 HMT inh, Glyco luc inh)
CCN1CCN(C2=C(NS(=O)(=O)c3ccccc3)C(=O)c3ccccc3C2=O)CC1	NSD2 HMT inh 57, CASP6 VEID inh 48
CCCN(C)C[C@H]1OCCCC[C@@H](C)Oc2ccc(NS(=O)(=O)c3ccccc3)cc2C(=O)N([C@@H](C)CO)C[C@H]1C	RAD52 inh 54.4 (no result: NSD2 HMT inh, Glyco luc inh)
C[C@H]1CN([C@@H](C)CO)C(=O)c2cc(C3=CCCC3)cnc2O[C@H]1CN(C)Cc1ccccn1	none (no result: NSD2 HMT inh, Glyco luc inh)
C=CCNc1nc(Nc2cc(Cl)ccc2OC)nc(OC)n1	CASP6 VEID inh 39
COc1ccccc1NC(=O)N1CCCCN2[C@@H](CO)[C@@H](c3ccc(-c4ccccc4)cc3)[C@@H]2C1	RAD52 inh 50.4 (no result: NSD2 HMT inh, Glyco luc inh)
Cc1ccc(Nc2nc(NCCO)c3ccccc3n2)cc1C	none
CCCCn1c(N)c(N(CC(C)C)C(=O)CC(NC(=O)c2ccccc2)c2ccccc2)c(=O)[nH]c1=O (stereo not given)	CASP6 VEID inh 64.7 (no result: RAD54 inh)
Cc1cccc(C)c1OCC(O)CN1CCC(CN2C(=O)c3cccc4cccc(c34)C2=O)CC1 (stereo not given)	none (no result: RAD52 inh, NSD2 HMT inh, CASP6 VEID inh)
CCCCN(C(=O)c1cccc(-n2cccc2)c1)c1c(N)n(CCCC)c(=O)[nH]c1=O	CASP6 VEID inh 43.5
CCN1CCN(c2ncnc3c2cnn3-c2ccc(Cl)cc2)CC1	CASP6 VEID inh 38 (no result: NSD2 HMT inh)
Cn1cnc(S(=O)(=O)Nc2ccccc2N2CCOCC2)c1	none
CC(C)(C)c1ccc(OCc2ccc(C(=O)Nc3cccnc3)o2)cc1	Glyco luc inh 29 (no result: NSD2 HMT inh)
Cc1ccc(NC(=O)c2cc(S(=O)(=O)NCC3CCCO3)ccc2F)cc1 (stereo not given)	CASP6 VEID inh 43
CN1CCN(CC(=O)Nc2ccc(Cl)cc2Cl)CC1	CASP6 VEID inh 43
Cc1ccc(S(=O)(=O)Nc2cccc3c2O[C@@H](CN(C)C(=O)NC(C)C)[C@H](C)CN([C@H](C)CO)C3=O)cc1	none (no result: NSD2 HMT inh, Glyco luc inh)
C[C@@H]1CCCCO[C@@H](CN(C)C(=O)Cc2ccccc2)[C@@H](C)CN([C@H](C)CO)C(=O)c2cc(NS(=O)(=O)c3ccccc3)ccc2O1	none (no result: RAD54 inh, NSD2 HMT inh, Glyco luc inh)
CCc1nc2ccc(C(=O)N3CC(C)CC(C)C3)cc2nc1CC (stereo not given)	none (no result: RAD52 inh, RAD54 inh, Glyco luc inh, CASP6 VEID inh)
O=C1Cc2ccccc2C(=O)N1c1ccc(F)cc1Cl	CASP6 VEID inh 44.1
COC(=O)c1c(NC(=O)/C=C/C(=O)O)sc(C)c1-c1ccc(C(C)C)cc1	CASP6 VEID inh 37.0 (no result: RAD54 inh)
COC(=O)C[C@H]1CC[C@@H](NC(=O)Nc2ccc3c(c2)OCO3)[C@@H](CO)O1	none (no result: RAD54 inh, NSD2 HMT inh, Glyco luc inh)
O=C(C[C@H]1CC[C@@H](NC(=O)c2cccnc2)[C@@H](CO)O1)NCc1ccncn1	none (no result: NSD2 HMT inh, Glyco luc inh)
CCc1ccc([C@@H]2CC=C(C(=O)O)[C@H](c3ccc(C(C)(C)C)cc3)N2S(=O)(=O)c2ccc(C)cc2)cc1	CASP6 VEID inh 45 (no result: NSD2 HMT inh)
C[C@H](CO)N1C[C@H](C)[C@@H](CN(C)C(=O)c2ccncc2)OCc2cnnn2CCCC1=O	CASP6 VEID inh 39.1! (no result: NSD2 HMT inh)
C[C@@H]1CN([C@@H](C)CO)C(=O)CCCn2cc(nn2)CO[C@H]1CN(C)C(=O)Nc1ccc(N2CCN(C)CC2)cc1	RAD52 inh 67.8! (no result: NSD2 HMT inh, Glyco luc inh)
